The whole screen tested about 13,000 compounds, of which about 3,200 (25%) showed an effect of 50% or more. This is one part of the list.

For the assay, the system named is P. falciparum stage V gametocytes. More on the design: BacTiter-Glo ATP luminescence viability of purified stage V gametocytes in 384-well plates, per cent inhibition versus DMSO. To be noted: 48 h, 5 µM; inhibitor.
Regarding `Cc1cc(NC2CCCC2)nc(Nc2ccccc2F)n1` [TCMDC-133463], the “% Inhibition” value is -1.86%.
Take `COc1cccc(-c2ccc(O)c(CNCCc3cccc(F)c3)c2)n1` [TCMDC-124645]: the “% Inhibition” value is on record as 3.898%.
In the case of `NC(CC1CC(=O)N1CC(=O)O)C(=O)O` (stereo not shown) [TCMDC-139050], the “% Inhibition” value is 9.979%.
On to `COC(=O)c1ccc(Nc2nccc(Nc3ccc(Oc4ccccc4)cc3)n2)cc1` [TCMDC-138560], for which the “% Inhibition” value is on record as -28.54%.
Regarding `COc1ccccc1C1CCN(CCCCNC(=O)c2ccc(NC(=O)c3ccc(Cl)cc3)cc2)CC1` [TCMDC-138239], the “% Inhibition” value came to 21.16%.
With `CCS(=O)(=O)N1CCN(c2nc(-c3ccccc3)nc(COC)c2Cc2ccccc2F)CC1` [TCMDC-124784], the “% Inhibition” value is listed as -1.025%.
The figure for `CC(C)(C)c1nn(-c2ccccc2)c2[nH]c(=O)c(CNCc3ccccc3)cc12` [TCMDC-123911] is -3.272%; for `OC(Cn1ccnc1)(c1ccc(Cl)cc1Cl)C1CCCCC1` (stereo not shown) [TCMDC-132084] it is -1.887%; for `Cc1ccc(N)cc1-c1nc(NC2CC(C)(C)NC(C)(C)C2)nc2c1ccc(=O)n2-c1c(F)cccc1F` [TCMDC-135790] it is 57.86%.
As to `CN1CCN(C(=O)CN2CCC3(CCC2=O)NC(=O)c2ccccc2O3)CC1` (stereo not shown) [TCMDC-125378], the “% Inhibition” value was determined as -32.42%.
Consider `O=C(/C=C/c1ccc(Cl)c(Cl)c1)NCCC1CCC(N2CCC(c3c[nH]c4ccccc34)CC2)CC1` (stereo not drawn) [TCMDC-139823], for which the “% Inhibition” value is on record as 54.15%.
On to `O=C(C=Cc1ccc(Cl)c(Cl)c1)NCCCCCN1CCC(CCNC(=O)c2ccc3c(c2)OCO3)CC1` [TCMDC-139568], for which the “% Inhibition” value was found to be 96.26%.
The figure for `O=C(Nc1ccc(F)cc1F)NC1CCN(CCCCCNC(=O)C2CC2c2ccc(Cl)c(Cl)c2)CC1` (stereo not drawn) [TCMDC-136253] is -52.54%.
Consider `Cc1cccc2nc(-c3ccc(-c4ccc(C(=O)NCCc5cn(C)cn5)cc4)s3)[nH]c12` [TCMDC-132499], for which the “% Inhibition” value was -4.132%.
On to `NC(=O)c1cccc(C(=O)Nc2ccc(-c3cccc(-c4nc5ccc(F)cc5[nH]4)c3)cc2)c1` [TCMDC-132196], for which the “% Inhibition” value is listed as -0.7681%.
Take `CN1CC[C@@H](Oc2cc(NC(=O)Nc3ccc(Cl)c(C(F)(F)F)c3)ccc2Cl)C1` [TCMDC-136149]: the “% Inhibition” value is reported as 23.18%.
As for `COc1cc(-c2ccc3c(-c4ccc(C(=O)N5CCN(C)CC5)cc4)[nH]nc3n2)cc(OC)c1OC` [TCMDC-124890], the “% Inhibition” value is given as 40.62%.
For `O=C(Nc1cccc(-c2ccc(-c3nc4cc(F)ccc4[nH]3)s2)c1)c1cccnc1` [TCMDC-136931], the “% Inhibition” value worked out at -7.86%.
For the molecule `Cc1ccc2c(c1)c(-c1ccccc1)c(-c1ccccc1)n2CC(O)CN1CCN(CC=Cc2ccccc2)CC1` (stereo not shown) [TCMDC-123998], the “% Inhibition” value is given as 27.39%.
`COCCN(CCOC)c1ncc(-c2ccsc2)c(-c2nc(C)c(C)s2)n1` [TCMDC-125355]: the “% Inhibition” value came out at 81.41%.
With `CCCNCc1ccc(-c2ccc(CN(CCOC)C(=O)c3nn(-c4ccccc4)nc3C)cc2)nc1` [TCMDC-141549], the “% Inhibition” value amounted to 77.73%.
The value for `COc1ccc(CCNc2nc(SCc3ccccc3Cl)nc3ccccc23)cc1OC` [TCMDC-125569] was 33.86%; that for `FC(F)(F)c1ccc2nc(-c3cccc(-c4cccc(CNCCN5CCNCC5)c4)c3)[nH]c2c1` [TCMDC-132871] was 79.56%; that for `Cc1ccc(NC(=O)c2cccc(CN3CCCN(Cc4cccc(O)c4)CC3)c2)cc1` [TCMDC-135961] was 28.04%.
The value for `Cc1cc(N[C@@H](Cc2ccccc2)C(=O)Nc2ccccc2)nc(Nc2ccccc2)n1` [TCMDC-134736] was -2.834%; that for `CCc1ccc(CN2CCC(NC(=O)c3ccc(-c4ccccc4F)s3)CC2)cc1` [TCMDC-134343] was -3.563%.
With `COc1ccc(NC(=O)c2ccc(OCCCCCCCOc3ccc(C(=O)Nc4ccc(OC)c(N5CCN(C)CC5)c4)cc3)cc2)cc1N1CCN(C)CC1` [TCMDC-139007], the “% Inhibition” value was 102%.
For the molecule `NCCNS(=O)(=O)c1ccc(-c2ccnc3[nH]c(-c4ccncc4)cc23)cc1` [TCMDC-133364], the “% Inhibition” value was 20.68%.
On to `CCc1cc(-c2onc(C)c2-c2cc3ccccc3o2)c(O)cc1OC` [TCMDC-125148], for which the “% Inhibition” value is 5.13%.
Regarding `CN(C)c1ccc(-c2ccc(C(=O)NC3CCN(Cc4ccc5c(c4)OCCO5)CC3)s2)cc1` [TCMDC-134339], the “% Inhibition” value amounted to -48.84%.
With `CN(C)c1cccc2c1nc(-c1ccc3c(c1)CCO3)n2CCNCc1ccccc1` [TCMDC-134062], the “% Inhibition” value came out at 5.243%.
For the molecule `CCC(C)c1ccc(NC(=O)c2ccc(S(=O)(=O)Nc3ccc(OC)c(N4CCN(CC5CC5)CC4)c3)cc2)cc1` (stereo not shown) [TCMDC-136299], the “% Inhibition” value is reported as -16.95%.
In the case of `CCSc1ccccc1CON1C(N)=NC(N)=NC1(C)C` [TCMDC-131324], the “% Inhibition” value is given as 26.32%.
`OC1CCC(Nc2ccc3ncc(-c4ccc(Cl)cc4)n3n2)CC1` (stereo not shown) [TCMDC-136693]: the “% Inhibition” value is 13.04%.
Turning to `COc1cccc(CCN(Cc2ccccc2-c2ccc(CNC3CC(C)(C)NC(C)(C)C3)cc2)C(=O)NC2CCCCC2)c1` [TCMDC-141577], the “% Inhibition” value amounted to 108.7%.
For the molecule `Cc1cccc2nc(-c3cccc(-c4ccc(CNCCNC(=O)c5ccnn5C)cc4)c3)[nH]c12.O=C(O)C(F)(F)F` [TCMDC-133007], the “% Inhibition” value is reported as 31.89%.
On to `Cc1cccc(-c2ccc(NC(=O)C3CCN(Cc4cccc(O)c4)CC3)cc2)c1` [TCMDC-124641], for which the “% Inhibition” value is 44.56%.
As to `Cc1[nH]c(C)c(C(F)(F)F)c(=O)c1-c1ccc(Oc2ccc(OC(F)(F)F)cc2)cc1` [TCMDC-135444], the “% Inhibition” value is given as 33.82%.
Consider `CCC(C)(C)NC(C)C(O)c1ccc(C(F)(F)F)cc1` (stereo not drawn) [TCMDC-138152], for which the “% Inhibition” value is -4.943%.
For the molecule `NC(=O)C1CCN(Cc2ccc(-c3ccc(-c4nc5cc(C(F)(F)F)ccc5[nH]4)s3)cc2)CC1.O=C(O)C(F)(F)F` [TCMDC-132687], the “% Inhibition” value was determined as -37.37%.
Consider `Cc1cccc(C(=O)Nc2ccnc(N(C)C3CCN(Cc4cccc(O)c4)CC3)c2)c1` [TCMDC-134964], for which the “% Inhibition” value is given as -19.45%.
The value for `COc1ccccc1CCN(C)CCN1CCC(NC(=O)c2ccc(-c3ccc(C(F)(F)F)cc3)cc2)CC1` [TCMDC-138797] was 43.57%; that for `O=C(Nc1ccc(Cl)c(C(F)(F)F)c1)NC1CCN(CCCCCNC(=O)C2CC2c2ccc(Cl)c(Cl)c2)CC1` (stereo not shown) [TCMDC-136260] was 59.16%; that for `NC(N)=NC(=O)Nc1ccc([N+](=O)[O-])c(Cl)c1` [TCMDC-137468] was -7.379%.
Regarding `N#Cc1cccc(Nc2ncc3c(-c4cccc(NC(=O)Cc5cccc(Cl)c5)c4)c[nH]c3n2)c1` [TCMDC-134682], the “% Inhibition” value amounted to 19.68%.
For `CCN(CC)CCOc1ccc(C(O)(C#CC(O)(c2ccc(Br)cc2)c2ccc(OCCN(CC)CC)cc2)c2ccc(Br)cc2)cc1` (stereo not shown) [TCMDC-137199], the “% Inhibition” value is given as 112.4%.
`Cc1cc(NCc2ccccc2)nc(NCc2ccccc2)n1` [TCMDC-123662]: the “% Inhibition” value is 26.39%.
The figure for `Cc1cc(Nc2ccc(O)cc2)nc2cccc(O)c12` [TCMDC-124414] is -26.97%.
The figure for `Cc1[nH]c(C)c(-c2cccc(-c3ccc(OC(F)(F)F)cc3)c2)c(=O)c1Br` [TCMDC-135303] is 76.13%; for `Oc1ccccc1CNCC12CC3CC(CC(C3)C1)C2` [TCMDC-125554] it is -22.39%.
The value for `O=C1NC(=O)C(c2cccc(NC(=O)c3ccncc3)c2)=C1c1ccccc1` [TCMDC-140924] was 2.839%; that for `CC(Cc1ccc(CN(CC(N)=O)Cc2ccc(CC(C)NCCc3cccc(Cl)c3)cc2)cc1)NCCc1cccc(Cl)c1` (stereo not drawn) [TCMDC-139804] was 113.4%.
As for `O=C(Nc1ccnc(N2CCCN(Cc3cccc(O)c3)CC2)c1)c1ccc(F)cc1` [TCMDC-134961], the “% Inhibition” value is recorded as -9.577%.
Take `O=C(C=Cc1ccc(Cl)c(Cl)c1)NCCCCCN1CCCC(CCCNS(=O)(=O)c2cccc3cccnc23)C1` (stereo not drawn) [TCMDC-139594]: the “% Inhibition” value was 96.79%.
Regarding `Cc1ccc(NS(=O)(=O)c2cccs2)cc1-c1cccc(C(=O)Nc2ccc(F)cc2)c1` [TCMDC-133590], the “% Inhibition” value is -57.86%.
The value for `O=c1cc(NC[C@@H]2CCC[C@@H]2NCc2ccc(Cl)c(Cl)c2)[nH]c2ccccc12` [TCMDC-139627] was -25.41%; that for `CCCCCCCC1CC(CC(=O)Nc2ccnc3ccc(OC)cc23)CN1C(=O)OC(C)(C)C` (stereo not drawn) [TCMDC-139304] was 29.24%.
For the molecule `Cc1nnsc1C(=O)Nc1ccc(-c2cccc(-c3nc4ccc(C(F)(F)F)cc4[nH]3)c2)cc1` [TCMDC-137085], the “% Inhibition” value stood at 34.28%.
With `O=[N+]([O-])c1cccc(CNCC2CCN(CC3CCCCC3)CC2)c1` [TCMDC-139468], the “% Inhibition” value is 9.865%.
On to `CC(C)(C(=O)Nc1ccc(N2CCC3(CCCN(CC4CC4)C3)CC2)c(Cl)c1)c1cccc(C(F)(F)F)c1` [TCMDC-134639], for which the “% Inhibition” value was found to be -12.77%.
As to `CC(C)(C)c1ccc(N2C(N)=NC(N)=NC2(C)C)cc1` [TCMDC-137713], the “% Inhibition” value is given as 2.693%.
Turning to `O=C(c1cc(C(=O)Nc2ccccc2)c(=O)n(-c2ccccc2)c1)c1cc(Cl)ccc1O` [TCMDC-124511], the “% Inhibition” value was 30.05%.
As for `O=C(NCCCCN1CCC(c2nc3ccccc3s2)CC1)c1cc2ccccc2[nH]1` [TCMDC-132779], the “% Inhibition” value is recorded as 6.014%.
Consider `O=C(CCc1cnc[nH]1)Nc1cccc(-c2ccc(-c3nc4ccccc4[nH]3)cc2)c1` [TCMDC-132155], for which the “% Inhibition” value was 31.89%.
Take `CCCCNCc1ccc(-c2nc(CN(CCCN3CCN(C)CC3)C(=O)Nc3cccc(Cl)c3)cs2)cc1` [TCMDC-141637]: the “% Inhibition” value worked out at 88.1%.
The value for `CCC(N)(C#Cc1ccc(-c2c(C)[nH]c(C)c(Br)c2=O)cc1)CC` [TCMDC-134693] was 83.96%; that for `CC(=O)c1cccc(NC(=O)N2CCCN(CCCCCNC(=O)/C=C/c3ccc(Cl)c(Cl)c3)CC2)c1` [TCMDC-135752] was -19.76%; that for `CN(C)c1ccc(NC(=O)Nc2ccnc3ccccc23)cc1Br` [TCMDC-139316] was -21.1%.
Regarding `COc1cc2nc(N3CCC(CNC(=O)c4ccc(-c5ccc(C(=O)N(C)C)cc5)cc4)CC3)nc(N)c2cc1OC` [TCMDC-138719], the “% Inhibition” value turned out to be 58.63%.
With `CN1CCN(c2ccc(-c3cc(-c4cc(F)c(F)c(F)c4)cnc3N)cc2)CC1` [TCMDC-133345], the “% Inhibition” value is listed as -8.308%.
Consider `COc1ccc(CN2CCC(NCc3ccc(C(F)(F)F)cc3)CC2)cc1` [TCMDC-141653], for which the “% Inhibition” value is recorded as 11.64%.
For `CC(C)=CC1C(C(=O)n2c(N)nc3ccccc32)C1(C)C` (stereo not shown) [TCMDC-131688], the “% Inhibition” value amounted to 3.871%.
As for `CCC(C)NS(=O)(=O)c1ccc2nc(Nc3ccc(C)c(Cl)c3)n(C(C)C(C)C)c2c1` (stereo not shown) [TCMDC-134310], the “% Inhibition” value was -65.92%.
The value for `O=c1cc(NCCCNC2CCc3c(Cl)cc(Cl)cc32)[nH]c2ccccc12` (stereo not shown) [TCMDC-139485] was 17.36%; that for `NC1CCN(c2nc(NCCc3ccc(O)cc3)nc(NCc3ccccc3-c3ccccc3)n2)CC1` [TCMDC-133441] was 29.52%.
For the molecule `COc1ccc(Nc2ncc3c(-c4cccc(NC(=O)Cc5cccc(F)c5)c4)c[nH]c3n2)cc1OC` [TCMDC-135251], the “% Inhibition” value amounted to -27.44%.

(Values after article PMC4552634, “A New Set of Chemical Starting Points with Plasmodium falciparum Transmission-Blocking Potential for Antimalarial Drug Discovery” (PLoS ONE, 2015).)
